Data: the supplement of paper PMC9694430

System: LOC_OS02G08530-cb003
Assay: thermal shift delta Tm vs DMSO control; higher = stronger stabilization (binding)
Conditions: 12.5 µM; protein concentration 2 µM
Outline: (§1)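 Rice kinase domain constructs, made in E. coli and purified, were placed in 96-well plates at 2 μM in 19.5 μl of 100 mM potassium phosphate pH 7.5, 150 mM NaCl, 10% glycerol and 5 × SYPRO Orange, with compound in DMSO. A temperature ramp from 25°C to 95°C at 0.05°C/s was used for differential scanning fluorimetry. The melting temperature shift is a triplicate mean compared with DMSO-only protein, derived from Boltzmann fits.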
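Also: purified Escherichia coli-expressed rice kinase domain construct.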

SMILES | thermal shift delta Tm [°C]
Cc1ccc(NC(=O)c2cccc(C(C)(C)C#N)c2)cc1Nc1ccc2ncn(C)c(=O)c2c1 | 0.95
Nc1ccc(-c2ccc3ncc4ccc(=O)n(-c5cccc(C(F)(F)F)c5)c4c3c2)cn1 [Torin 2] | 1.53
CCN(CC)CCCC(C)Nc1ccnc2cc(Cl)ccc12 (stereo unspecified) [Chloroquine Phosphate] | 0.31
C[C@@H](N)[C@H]1CC[C@H](C(=O)Nc2ccncc2)CC1 | 0.85
COc1cc(N2CCC(N(C)C)CC2)ccc1Nc1ncc(Cl)c(Nc2ccccc2P(C)(C)=O)n1 | 5.8
CCCS(=O)(=O)Nc1ccc(F)c(C(=O)c2c[nH]c3ncc(-c4ccc(Cl)cc4)cc23)c1F [Vemurafenib (PLX4032, RG7204)] | 1.07
CO[C@H]1C[C@@H]2CC[C@@H](C)[C@@](O)(O2)C(=O)C(=O)N2CCCC[C@H]2C(=O)O[C@H]([C@H](C)C[C@@H]2CC[C@@H](OCCO)[C@H](OC)C2)CC(=O)[C@H](C)/C=C(\C)[C@@H](O)[C@@H](OC)C(=O)[C@H](C)C[C@H](C)/C=C/C=C/C=C/1C [Everolimus (RAD001)] | 0.55
COc1ccc(S(=O)(=O)N(CCO)c2ccccc2CN(C)C/C=C/c2ccc(Cl)cc2)cc1 [KN-93 Phosphate] | 0.66
CN(C[C@@H]1COCCO1)S(=O)(=O)Nc1ccc2ccc3ncc(-c4cnn(C)c4)cc3c(=O)c2c1 | 1.58
COc1ccc(CCNCc2ccc(OCc3ccc(Cl)nc3)c(OC)c2)cc1OC | 0.56
Clc1ccc(C2(c3ccc(-c4cn[nH]c4)cc3)CCNCC2)cc1 | 0.59
CN(C)Cc1cccc(N/C(=C2\C(=O)Nc3cc(C(N)=O)ccc32)c2ccccc2)c1 | 1.55
CC[C@H](CO)Nc1nc(NCc2ccccc2)c2ncn(C(C)C)c2n1 [Roscovitine (Seliciclib,CYC202)] | 0.8
Cc1cc(Nc2cc(N3CCN(C)CC3)nc(/C=C/c3ccccc3)n2)n[nH]1 | 2.41

System: LOC_OS02G14120-cb001
Assay: as above
Conditions: 12.5 µM; protein concentration 2 µM
Outline: as §1

SMILES | thermal shift delta Tm [°C]
CCOc1cc2ncc(C#N)c(Nc3ccc(OCc4ccccn4)c(Cl)c3)c2cc1NC(=O)/C=C/CN(C)C [Neratinib (HKI-272)] | 1.97
COc1cc2nccc(Oc3ccc(NC(=O)Nc4cc(C)on4)c(Cl)c3)c2cc1OC [Tivozanib (AV-951)] | 6.58
O=C1NC(=O)C(c2ccccc2[N+](=O)[O-])=C1Nc1ccc(O)c(Cl)c1 | -1.08
Cc1c(C(=O)N2CCOc3ccc(-c4ccc(N)nc4)cc3C2)ccc(S(C)(=O)=O)c1F | 0.74
Cn1nccc1Nc1nccc(-c2ccn([C@H](CO)c3ccc(Cl)c(F)c3)c(=O)c2)n1 | 0.71
COc1cc2c(N3CCN(C(=O)Nc4ccc(OC(C)C)cc4)CC3)ncnc2cc1OCCCN1CCCCC1 [Tandutinib (MLN518)] | 0.24
C[C@@H]1COCCN1c1cc(=O)n2c(n1)N(Cc1cncc(Cl)c1)[C@H](C(F)(F)F)CC2 | 0.82
COc1ccc(F)c(F)c1C(=O)c1cnc(NC2CCN(S(C)(=O)=O)CC2)nc1N | -0.08
O=C(NCc1ccccc1)c1csc(Nc2ccncn2)n1 [Thiazovivin] | 0.71
CCN(CC)CCCCNc1ncc2cc(-c3cc(OC)cc(OC)c3)c(NC(=O)NC(C)(C)C)nc2n1 | -0.08
O=c1cc(N2CCOCC2)oc2c(-c3ccc4c(c3)OCCO4)csc12 | 1.45
Nc1ccc(C(=O)Nc2cccc(-c3nc(N4CCOCC4)c4oc5ncccc5c4n3)c2)cn1 | 0.34
O=C(NC[C@H](O)CO)c1ccncc1Nc1ccc(I)cc1F | -0.42
CCOc1cc2ncc(C#N)c(Nc3ccc(F)c(Cl)c3)c2cc1NC(=O)/C=C/CN(C)C [Pelitinib (EKB-569)] | 0.98
COc1cc2ncnc(Nc3ccc(Cl)cc3F)c2cc1OC | 4.69
Cc1cc(Nc2ncnc3ccc(NC4=NC(C)(C)CO4)cc23)ccc1Oc1ccn2ncnc2c1 [Irbinitinib (ARRY-380, ONT-380)] | 0.7
CC1(C)CNc2cc(NC(=O)c3cccnc3NCc3ccncc3)ccc21 [Motesanib Diphosphate (AMG-706)] | -0.17
COC(=O)Nc1ccc(-c2nc(N3CCOCC3)c3cnn(C4CCN(C(=O)OC)CC4)c3n2)cc1 | -0.24
COc1cc(C(=O)N2CCC(N3CCN(C)CC3)CC2)ccc1Nc1ncc2c(n1)N(C)c1ccccc1C(=O)N2C | 1.72

SMILES | thermal shift delta Tm [°C]
C=C(C)[C@@H]1CC[C@]2(C)CC[C@]3(C)[C@H](CC[C@@H]4[C@@]5(C)CC[C@H](O)C(C)(C)[C@@H]5CC[C@]43C)[C@@H]12 [Lupeol] | -0.18
Oc1cccc(-c2nc(N3CCOCC3)c3oc4ncccc4c3n2)c1 | 0.49
CCn1c(N)c(C(=O)NC)c(=O)c2ccc(C#CC(C)(O)COC)nc21 (stereo unspecified) | 1.34
CCOc1cc(C(=O)N2CCC(N3CCN(C)CC3)CC2)ccc1Nc1ncc2c(n1)N(C1CCCC1)c1ccccc1C(=O)N2C | -0.51
Cc1ccc(NC(=O)c2cccc(C(C)(C)C#N)c2)cc1Nc1ccc2ncn(C)c(=O)c2c1 | 1.71
Nc1ccc(-c2ccc3ncc4ccc(=O)n(-c5cccc(C(F)(F)F)c5)c4c3c2)cn1 [Torin 2] | 1.62
CCN(CC)CCCC(C)Nc1ccnc2cc(Cl)ccc12 (stereo unspecified) [Chloroquine Phosphate] | 0.87
C[C@@H](N)[C@H]1CC[C@H](C(=O)Nc2ccncc2)CC1 | 0.71
COc1cc(N2CCC(N(C)C)CC2)ccc1Nc1ncc(Cl)c(Nc2ccccc2P(C)(C)=O)n1 | 10.2
CCCS(=O)(=O)Nc1ccc(F)c(C(=O)c2c[nH]c3ncc(-c4ccc(Cl)cc4)cc23)c1F [Vemurafenib (PLX4032, RG7204)] | 4.6
CO[C@H]1C[C@@H]2CC[C@@H](C)[C@@](O)(O2)C(=O)C(=O)N2CCCC[C@H]2C(=O)O[C@H]([C@H](C)C[C@@H]2CC[C@@H](OCCO)[C@H](OC)C2)CC(=O)[C@H](C)/C=C(\C)[C@@H](O)[C@@H](OC)C(=O)[C@H](C)C[C@H](C)/C=C/C=C/C=C/1C [Everolimus (RAD001)] | 1.17
COc1ccc(S(=O)(=O)N(CCO)c2ccccc2CN(C)C/C=C/c2ccc(Cl)cc2)cc1 [KN-93 Phosphate] | 0.97
CN(C[C@@H]1COCCO1)S(=O)(=O)Nc1ccc2ccc3ncc(-c4cnn(C)c4)cc3c(=O)c2c1 | 8.53
COc1ccc(CCNCc2ccc(OCc3ccc(Cl)nc3)c(OC)c2)cc1OC | 0.14
Clc1ccc(C2(c3ccc(-c4cn[nH]c4)cc3)CCNCC2)cc1 | 0.25
CN(C)Cc1cccc(N/C(=C2\C(=O)Nc3cc(C(N)=O)ccc32)c2ccccc2)c1 | 1.2
CC[C@H](CO)Nc1nc(NCc2ccccc2)c2ncn(C(C)C)c2n1 [Roscovitine (Seliciclib,CYC202)] | 0.04
Cc1cc(Nc2cc(N3CCN(C)CC3)nc(/C=C/c3ccccc3)n2)n[nH]1 | 7.14
